Test results from PubChem BioAssay (NCATS).
Inconclusive results are not listed. Entries that show only a call come without a potency. A number with no mark means an inactive call. Activity calls are given as the source filed them. Calls come from the whole dose curve; as a rule, active = well fitted inhibition curve with a large enough effect; inconclusive = small, poorly fitted or top-dose-only effect; inactive = no such curve, though single readings can be large or run the other way.

These compounds were tested on Zika virus NS2B-NS3 protease (linked construct) (assay: Primary screen NINDS Rhodamine qHTS for Zika virus inhibitors (AID 1347160; note: nearly all actives have a fitted effect of over 55% in size)). Details: purified NS2B-NS3 protease, Rhodamine110 substrate fluorescence; series mostly up to 57.1 µM.
Excerpt: Avindra Nath, Ph.D., National Institute of Neurological Disorders and Stroke (NINDS), Bethesda, MD
Radhakrishnan Padmanabhan, Ph.D., Georgetown University (GU), Washington D.C.
Zika Virus causes congenital defects, including microcephaly and is associated with Guillain-Barre syndrome, eningoencephalitis and myelitis in infected adult. […] Using a target-based approach, we hope to establish a screening paradigm to uncover novel, cell-active NS2B-NS3 protease (Zika Virus) specific inhibitors from NCATS' collection of small molecules using qHTS.
Four assay panel was created to identify potential Zika Virus inhibitors. Namely, (1) GU unlinked NS2B-NS3 AMC tagged protease qHTS, (2) GU unlinked NS2B-NS3 Rhodamine tagged protease qHTS, (3) NINDS linked NS2B-NS3 AMC tagged protease qHTS, (4) NINDS linked NS2B-NS3 Rhodamine tagged protease qHTS. Active compounds were re-acquired and re-screened to confirm inhibition. Inhibitors were further screened against various confirmatory and counterscreens in dose response format.
Early Translation Branch (ETB)
National Center for Advancing Translational Sciences (NCATS), Rockville, MD
National Institute of Health (NIH), Bethesda, Maryland
For the linked assay, Nath lab (NINDS) provided the purified linked NS2B-NS3 protease which is consists of hydrophilic domain of NS2B linked to the NS3 protease domain by a flexible (-[…]-) linker. Control compound aprotinin is obtained from Thermo Scientific (#78432; Waltham, Massachusetts). Rhodamine110 substrate ([N-Cbz]-Nle-Lys-Arg-Arg-Rhod110-Arg-Arg-Lys-Nle-[N-Cbz]) was purchased from either Genscript or Bachem.
1536-well Protease (Rhodamine110 Substrate) Assay:
Briefly, 3 microL of enzyme (25 nM final concentration), in assay buffer (10 mM Tris-HCl pH 8.0 with 0.01% Tween 20) were dispensed into a 1,536-well solid-bottom black plate (Greiner Bio One, Monroe, NC). Twenty-three nL of compounds (final concentration range 7.28 nM to 114 microM) or control Aprotinin (final concentration range 3.47 nM to 114 microM) were transferred via Wako Pin-tool (Wako Automation, Richmond, VA). Samples were incubated (room temperature, protected from light) for 15 minutes followed by a 1 microL Rhodamine110 substrate addition (1.5 microM final concentration). Plates were then immediately read on a ViewLux High-throughput CCD imager (PerkinElmer, Waltham, MA) equipped with FITC fluorescence optics (480(20) nm excitation, 540(25) nm emission), then incubated (room temperature, protected from light) for 15 minutes (~15% conversion). The change in fluorescence intensity over the 15-minute reaction period was normalized against no-inhibitor and no-enzyme controls and the resulting percent inhibition data were fitted to a 4-parameter Hill equation. Aprotinin was used as intraplate control.
Potency is the fitted concentration of half-maximal effect.

Compound | Potency | activity change, negative = inhibition
C=C(C(=O)OC)C1C(O)CC2(C)C(=O)CCC(O)(CO)C2C1O (stereo not given) | inactive | –
CCC(C)C(=O)OC1CC(O)C23C4OCC5(C(O)CC2C1(C)C(O)O4)C3C(=O)C(O)C1(C)C(O)(c2ccoc2)CC2OC251 (stereo not given) | inactive | –
Cc1ccc([N+](=O)[O-])cc1S(=O)(=O)N(C)/N=C/c1cnc2ccc(Br)cn12 | inactive | –
Cc1cc(C(=O)Nc2cccc(C(=O)Nc3cccc(C(F)(F)F)c3)c2)on1 | inactive | –
C[C@H](C/C=C/C(C)(C)O)[C@H]1CC[C@@]2(C)[C@@H]3[C@@H](O[C@@H]4O[C@H](CO)[C@@H](O)[C@H](O)[C@H]4O)C=C4C(CC[C@H](O)C4(C)C)[C@]3(C=O)CC[C@]12C (stereo not given in full) | inactive | –
CC[C@H]1OC(=O)[C@](C)(F)C(=O)[C@H](C)[C@@H](O[C@@H]2O[C@H](C)C[C@H](N(C)C)[C@H]2O)[C@](C)(OC)C[C@@H](C)C(=O)[C@@H](C)[C@H]2N(CCCCn3cc(-c4cccc(N)c4)nn3)C(=O)O[C@]12C | inactive | –
CCOc1cc2ncc(C#N)c(Nc3ccc(F)c(Cl)c3)c2cc1NC(=O)/C=C/CN(C)C | inactive | –
N#Cc1ccc(C(=O)N2CCC3(CC2)N=C(N)c2c(F)ccc(F)c2N3)cn1 | inactive | –
C[C@@H]1C(=O)O[C@H]2C[C@]34[C@H]5C[C@@H](C(C)(C)C)[C@]36[C@@H](OC(=O)[C@H]6O)O[C@]4(C(=O)O5)[C@]21O | inactive | –
CC(=O)NC1C(OC(C)(C)C2CCC3(C)C=C(C4CCC5C4(C)CC(O)C4OC(C(C)(C)O)CCC45C)CCC3O2)OC(CO)C(O)C1O (stereo not given) | inactive | –
CC(C)c1cc(C(=O)N2CC[C@@H](NC(=O)C3CC3)C2)n[nH]1 | inactive | –
CC(=O)N[C@H]1[C@H](O[C@H]2CC[C@@]3(C)C(CC[C@]4(C)C3CC=C3C5CC(C)(C)CC[C@]5(C(=O)O)[C@H](O)C[C@]34C)C2(C)C)O[C@H](CO[C@@H]2OC[C@H](O)[C@H](O)[C@H]2O[C@@H]2OC[C@@H](O)[C@H](O)[C@H]2O)[C@@H](O)[C@@H]1O (stereo not given in full) | inactive | –
C/C=C1\[C@H](O[C@@H]2O[C@H](CO)[C@@H](O)[C@H](O)[C@H]2O)OC=C(C(=O)OC)[C@H]1CC(=O)OC[C@H]1O[C@@H](OCCc2ccc(O)cc2)[C@H](O)[C@@H](O)[C@@H]1O | inactive | –
CC(NC(=O)C(O)C(C)C)C(=O)NC1C(=O)N(C)CCc2ccccc21 (stereo not given) | inactive | –
CNC(=O)c1ccccc1Nc1nc(Nc2ccc(N3CCNCC3)cc2)ncc1Cl | inactive | –
C(#Cc1nc2ncccc2nc1OCCN1CCCC1)c1ccccc1 | inactive | –
CC1CCN(C(=O)CC#N)CC1N(C)c1ncnc2[nH]ccc12 (stereo not given) | inactive | –
COc1cc(O)cc(/C=C/c2ccc(O[C@@H]3O[C@H](CO)[C@@H](O)[C@H](O)[C@H]3O)cc2)c1 | inactive | –
Cn1ncnc1COc1nn2c(-c3cc(F)ccc3F)nnc2cc1C(C)(C)C | inactive | –
CCNC(=O)C1OC(n2cnc3c(N)nc(NCCc4ccc(CCC(=O)O)cc4)nc32)C(O)C1O (stereo not given) | inactive | –

Compound | Potency | activity change, negative = inhibition
Cn1cncc1C(N)(c1ccc(Cl)cc1)c1ccc2c(c1)c(-c1cccc(Cl)c1)cc(=O)n2C (stereo not given) | inactive | –
c1cc(OCCCN2CCCCC2)ccc1CN1CCCCC1 | inactive | –
COc1cc(C)c(C(=O)O[C@H]2[C@@H](OC(C)=O)[C@H](n3ccc(=O)[nH]c3=O)O[C@@H]2CO)c(OC)c1 | inactive | –
CC1=C(C)C(=O)OC(C(C)C2CCC3C4C5OC5C5(O)CC(OC6OC(CO)C(OC7OC(C)C(O)C(O)C7O)C(O)C6O)CC(O)C5(C)C4CCC23C)C1 (stereo not given) | inactive | –
CC1=C(C(=O)O[C@@H]2O[C@H](COC3OCC(O)C(O)C3O)[C@@H](O)[C@H](O)[C@H]2O)C(C)(C)CCC1 (stereo not given in full) | inactive | –
COc1ccc(CC2NCCc3c2[nH]c2ccc(C)cc32)cc1OC (stereo not given) | inactive | –
Cc1ccc(C(=O)N(CCCN)C(c2nc3cc(Cl)ccc3c(=O)n2Cc2ccccc2)C(C)C)cc1 (stereo not given) | inactive | –
COC(=O)C1(C)c2[nH]c3ccccc3c2CCN1C(=O)CCl (stereo not given) | inactive | –
C[C@@H]1O[C@@H](O[C@H]2[C@H](O[C@H]3CC[C@@]4(C)C(CC[C@]5(C)C4CC=C4[C@@H]6CC(C)(C)CC[C@]6(C(=O)O[C@@H]6OC[C@H](O)[C@H](O)[C@H]6O[C@@H]6O[C@@H](C)[C@H](O[C@@H]7O[C@H](CO)[C@@H](O)[C@H](O)[C@H]7O)[C@H](O)[C@H]6O)[C@H](O)C[C@]45C)C3(C)C)O[C@H](CO)[C@@H](O[C@@H]3OC[C@@H](O)[C@H](O)[C@H]3O)[C@@H]2O)[C@H](O)[C@H](O)[C@H]1O (stereo not given in full) | – | -3.53% [at 10.7 µM]
COc1cc(Nc2nc3ccccc3nc2NS(=O)(=O)c2ccc(NC(=O)c3ccc(OC)c(C)c3)cc2)cc(OC)c1 | 8.91 µM (active) | –
CCOCc1nc2c(N)nc3ccccc3c2n1CC(C)(C)O | inactive | –
COc1cc(N2CCC(N3CCN(C)CC3)CC2)ccc1Nc1ncc(Cl)c(-c2c[nH]c3ccccc23)n1 | inactive | –
CN(C)C/C=C/C(=O)Nc1cccc(C(=O)Nc2cccc(Nc3ncc(Cl)c(-c4c[nH]c5ccccc45)n3)c2)c1 | inactive | –
OC1CCC(Nc2ncc3nc(Nc4c(F)cc(F)cc4F)n([C@H]4CCOC4)c3n2)CC1 (stereo not given in full) | inactive | –
Cc1c(C(=O)N2CCOc3ccc(-c4ccc(N)nc4)cc3C2)ccc(S(C)(=O)=O)c1F | inactive | –
CC(=O)O[C@@H]1CC(C)=C2[C@H]1[C@H](C)CC[C@H]2/C=C(\C)C(=O)O | inactive | –
O=C(CCc1nnc2n(Cc3ccc(Cl)cc3)c(=O)c3ccccc3n12)NCCC1=CCCCC1 | inactive | –
CC(=O)CCC1=C(C)C(O[C@@H]2O[C@H](CO)[C@@H](O)[C@H](O)[C@H]2O)C(O)CC1(C)C (stereo not given in full) | inactive | –
C[C@@H]1C[C@@H]([C@@H](O)C(C)(C)O)O[C@H]2C[C@@]3(C)C(=C12)C[C@H](O)[C@H]1[C@@]2(C)CCC(=O)C(C)(C)C2CC[C@@]13C (stereo not given in full) | inactive | –
C[C@@H]1O[C@@H](O[C@H]2[C@H](OC(=O)[C@]34CCC(C)(C)C[C@H]3C3=CCC5[C@@]6(C)C[C@H](O)[C@H](O[C@@H]7O[C@H](CO)[C@@H](O[C@H]8OC[C@](O)(CO)[C@H]8O)[C@H](O)[C@H]7O)[C@@](C)(CO)C6[C@H](O)C[C@@]5(C)[C@]3(C)C[C@H]4O)OC[C@H](O)[C@@H]2O)[C@H](O)[C@H](O)[C@H]1O[C@@H]1OC[C@@H](O)[C@H](O[C@@H]2OC[C@](O)(CO)[C@H]2O)[C@H]1O (stereo not given in full) | – | 33.3% [at 10.7 µM]
